Records with an inconclusive call do not appear. Unmarked numbers belong to inactive results. Activity calls are given as the source filed them. Unless noted, calls follow the shape of the dose curve; as a rule, active = well fitted curve in the direction sought with a large enough effect in the repeat runs; inconclusive = weak or mixed curves; inactive = no such curve, though single readings can be large; an effect the other way counts as inactive or inconclusive.

The source of these data is PubChem BioAssay (Tox21).

The nature of experiment [1]: qHTS assay to identify small molecule agonists of the constitutive androstane receptor (CAR) signaling pathway - cell viability counter screen (AID 1224836). Also: series mostly up to about 92 µM; nearly all actives have a fitted effect of over 45% in size. In a few lines:
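Cells were seeded and incubated 4 hrs. Compounds were added across 15 concentrations together with PK11195 at 0.75 uM final. Plates were incubated 23 hrs at 37 C. CellTiter-Fluor was added and fluorescence measured.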
On the technique in general: Quantitative high-throughput screening tests each substance at several concentrations.

The nature of experiment [2]: qHTS assay to identify small molecule antagonists of the constitutive androstane receptor (CAR) signaling pathway - cell viability counter screen (AID 1224837). Also: series mostly up to about 92 µM; nearly all actives have a fitted effect of over 45% in size. Summed up: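 Multiplexed cytotoxicity read-out for the CAR antagonist screen: double-stable HepG2-CYP2B6-hCAR cells co-treated with 50 nM CITCO (final) and compound over 15 concentrations, incubated 23 hr, then assessed by CellTiter-Fluor fluorescence.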

A short description of experiment [3]: qHTS assay to identify small molecule antagonists of the estrogen related receptor signaling pathway with the pleiotropic PPARgamma coactivator (PGC) from Tox21 10K library - cell viability counter screen (AID 1224840; active = well fitted cell-killing curve with a large enough effect in the repeat runs, not every such curve was filed as active; also: nearly all actives have a fitted effect of over 40% in size). In a few lines: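 Step one, plate 2,000 PGC/ERR cells per well; step two, incubate 6 h at 37 C/5% CO2; step three, pin-transfer compounds; step four, incubate 17.5 h; step five, add CellTiter-Fluor and read fluorescence after 30 min.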

The nature of experiment [4]: qHTS assay to identify small molecule agonists of the estrogen related receptor signaling pathway with the pleiotropic PPARgamma coactivator (PGC) from Tox21 10K library (AID 1224842). Also: nearly all actives have a fitted effect of over 15% in size. In a few lines:
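PGC/ERR reporter cell line, 2,000 cells per well, incubated 6 h at 37 C before 23 nL compound in DMSO was added. After 18 h at 37 C, One-Glo luminescence read following 30 min at room temperature.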

The target in experiment [5] is Luciferin 4-monooxygenase (Photinus pyralis) (UniProt P08659). Put plainly: qHTS assay to identify small molecule inhibitors of firefly luciferase (AID 1224835). Also: series mostly up to about 120 µM; nearly all actives have a fitted effect of over 25% in size. In a few lines:
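Biochemical qHTS: compounds run as interplate titrations against purified firefly enzyme, with D-luciferin and ATP each at its KM concentration. Light output recorded by CCD imaging.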

The target of experiment [6] is Nuclear receptor subfamily 1 group I member 3 (Homo sapiens) (UniProt Q14994). Put plainly: qHTS assay to identify small molecule antagonists of the constitutive androstane receptor (CAR) signaling pathway (AID 1224838). Also: nearly all actives have a fitted effect of over 40% in size. Also: potency is read from the fitted curve at half-maximal effect. In a few lines: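 Compounds were titrated across 15 concentrations onto HepG2 cells double-stably expressing hCAR and a CYP2B6-2.2kb reporter, together with 50 nM CITCO (final). After 24 h at 37 C, luciferase activity was measured by luminescence.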
Nuclear receptor subfamily 1 group I member 3 (Homo sapiens), sequence (Q14994 whole entry, looked up): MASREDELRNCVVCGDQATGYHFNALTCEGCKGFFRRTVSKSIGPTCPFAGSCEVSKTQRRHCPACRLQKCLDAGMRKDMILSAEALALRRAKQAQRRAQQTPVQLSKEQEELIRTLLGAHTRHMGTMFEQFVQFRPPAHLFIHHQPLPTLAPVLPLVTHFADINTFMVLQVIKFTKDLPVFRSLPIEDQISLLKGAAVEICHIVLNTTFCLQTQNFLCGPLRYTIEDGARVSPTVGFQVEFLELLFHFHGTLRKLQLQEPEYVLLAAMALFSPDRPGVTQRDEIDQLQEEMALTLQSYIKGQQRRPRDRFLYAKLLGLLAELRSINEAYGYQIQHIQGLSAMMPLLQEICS

For experiment [7] the target is unchanged. In words: qHTS assay to identify small molecule agonists of the constitutive androstane receptor (CAR) signaling pathway (AID 1224839). Also: nearly all actives have a fitted effect of over 15% in size. Also: potency is read from the fitted curve at half-maximal effect. As to activation: series mostly up to about 92 µM. Summed up: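 Cells were plated and incubated 4 hrs, then dosed with compounds at 15 concentrations. PK11195 was added to 0.75 uM final. After 24 hrs at 37 C, luciferase luminescence was measured.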
The nature of experiment [8]: qHTS assay to identify small molecule antagonists of the estrogen related receptor signaling pathway with the pleiotropic PPARgamma coactivator (PGC) from Tox21 10K library (AID 1224841; call rule not given here; also: actives are mostly falling curves and most rising ones were filed inactive; nearly all actives have a fitted effect of over 50% in size; also: potency is read from the fitted curve at half-maximal effect). In a few lines: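 Antagonism in this quantitative HTS is taken from loss of luciferase signal in PGC/ERR cells. Cells (2,000/well) are treated with compounds in DMSO after a 6 h settling period and read by One-Glo luminescence after 18 h.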
% is scaled to controls: 0 for no effect and ±100 for the full control effect.

Luciferin 4-monooxygenase (Photinus pyralis), sequence (P08659 whole entry, looked up): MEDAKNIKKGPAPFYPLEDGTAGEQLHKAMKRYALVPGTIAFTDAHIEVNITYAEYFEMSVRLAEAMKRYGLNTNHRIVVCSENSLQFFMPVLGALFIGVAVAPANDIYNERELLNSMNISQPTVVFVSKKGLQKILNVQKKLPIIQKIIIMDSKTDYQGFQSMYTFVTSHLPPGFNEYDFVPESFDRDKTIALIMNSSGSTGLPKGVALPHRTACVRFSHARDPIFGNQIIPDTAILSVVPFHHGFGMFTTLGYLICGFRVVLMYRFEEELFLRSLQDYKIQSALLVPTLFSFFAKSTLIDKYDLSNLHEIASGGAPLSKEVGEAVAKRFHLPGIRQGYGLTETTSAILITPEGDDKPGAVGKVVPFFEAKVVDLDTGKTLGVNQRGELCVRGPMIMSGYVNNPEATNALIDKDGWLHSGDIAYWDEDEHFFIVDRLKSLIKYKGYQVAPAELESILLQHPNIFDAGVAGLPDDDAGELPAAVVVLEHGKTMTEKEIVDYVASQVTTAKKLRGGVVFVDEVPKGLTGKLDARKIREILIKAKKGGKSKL

As for `Cc1oc(C)c(C(=O)Nc2ccccc2)c1C`, the Potency result in experiment [1], in experiment [2], in experiment [3] and in experiment [4] was “inactive” throughout.

Turning to `CC(=O)OCC(=O)[C@H]1CC[C@H]2[C@@H]3CCC4=CC(=O)CC[C@]4(C)[C@H]3CC[C@]12C`, the Potency result in experiment [5], in experiment [1], in experiment [6], in experiment [7], in experiment [8] and in experiment [4] was “inactive” throughout.

As for `CCc1cccc(N(C)C(N)=Nc2cccc3ccccc23)c1`, the Potency entry in experiment [1], in experiment [2], in experiment [6], in experiment [7] and in experiment [3] was “inactive” each time.

Turning to `Cc1ccccc1N1C(=O)c2cc(S(N)(=O)=O)c(Cl)cc2NC1C` (stereo not drawn), the Potency result in experiment [5], in experiment [1], in experiment [2] and in experiment [3] was “inactive” throughout.

With `Cc1ccc(S(=O)(=O)NC2CCCCC2)cc1`, the Potency entry in experiment [5], in experiment [1], in experiment [6], in experiment [7], in experiment [3] and in experiment [8] was “inactive” throughout. Also, in experiment [4], the Potency result was “inactive”.

With `OCC1CC=CCC1` (stereo not drawn), the Potency entry in experiment [1], in experiment [6], in experiment [7] and in experiment [3] was “inactive” in each case.

In the case of `Cc1nccn1-c1ccc(Sc2cccc(C3(C(N)=O)CCOCC3)c2)cc1`, the Potency entry in experiment [5], in experiment [6], in experiment [3] and in experiment [4] was “inactive” each time. In experiment [7], the Potency was 9.69 µM (active).

For the compound `CCCCC(=O)O[C@]1(C(=O)CO)[C@@H](C)C[C@H]2[C@@H]3CCC4=CC(=O)C=C[C@]4(C)[C@@]3(F)[C@@H](O)C[C@@]21C`, the Potency result in experiment [5], in experiment [1], in experiment [2] and in experiment [4] was “inactive” throughout.

Take `CCCCC1C(=O)N(c2ccccc2)N(c2ccc(O)cc2)C1=O` (stereo not drawn): the Potency result in experiment [5], in experiment [1], in experiment [7] and in experiment [4] was “inactive” in each case. In addition, the Potency in experiment [6] was 29.8 µM (active).

Turning to `CCOC(=O)OCC`, the Potency result in experiment [5], in experiment [1] and in experiment [3] was “inactive” in each case.

As to `[O]=[Bi]`, in experiment [5], the activity change, negative = inhibition was 1.77% [at 10.5 µM]. In addition, the viability change, negative = cytotoxic in experiment [1] is 0.628% [at 8.39 µM]; in experiment [3] it was -7.88% [at 8.39 µM]. In addition, the activity change, negative = cytotoxicity in experiment [2] is -5.97% [at 8.39 µM]. Besides, in experiment [8], the Potency was 2.11 µM (active). The activation in experiment [4] is -4.11% [at 8.39 µM].

For the compound `CO[C@H]1O[C@H](CO)[C@@H](O)[C@H](O)[C@H]1O`, the Potency result in experiment [5], in experiment [1], in experiment [6], in experiment [7], in experiment [3] and in experiment [8] was “inactive” throughout. The Potency entry in experiment [4] is “inactive”.

Regarding `O=[N+]([O-])c1cccc(S(=O)(=O)NCCNS(=O)(=O)c2cccc([N+](=O)[O-])c2)c1`, the Potency result in experiment [5], in experiment [1], in experiment [6], in experiment [7], in experiment [3] and in experiment [8] was “inactive” each time. Further, in experiment [4], the Potency entry was “inactive”.

Take `Nc1nccs1`: the Potency result in experiment [5], in experiment [1], in experiment [2] and in experiment [3] was “inactive” throughout.

With `Nc1ccc(Cl)cc1[N+](=O)[O-]`, the Potency entry in experiment [1], in experiment [2] and in experiment [8] was “inactive” each time.

Take `CCC(Cc1ccccc1)(C(=O)c1ccc(N2CCOCC2)cc1)N(C)C` (stereo not drawn): the Potency result in experiment [5], in experiment [3] and in experiment [4] was “inactive” in each case.

Take `CCc1nn(CCCN2CCN(c3cccc(Cl)c3)CC2)c(=O)n1CCOc1ccccc1`: the Potency entry in experiment [5], in experiment [2], in experiment [6], in experiment [7] and in experiment [3] was “inactive” in each case.

Take `C[Si]1(C)O[Si](C)(C)O[Si](C)(C)O1`: the Potency result in experiment [5], in experiment [1], in experiment [6], in experiment [7], in experiment [3] and in experiment [8] was “inactive” each time. For the same compound, in experiment [4], the Potency result is “inactive”.

`N#C/C(=C1/SC[C@@H](c2ccc(Cl)cc2Cl)S1)n1ccnc1`: the Potency entry in experiment [5], in experiment [1], in experiment [6], in experiment [3] and in experiment [4] was “inactive” in each case. The Potency in experiment [8] is 23.7 µM (active).

Take `O=C(CCC1CCN(Cc2ccccc2)CC1)c1ccc2c(c1)NCCCC2`: the Potency result in experiment [5], in experiment [1], in experiment [2], in experiment [3] and in experiment [4] was “inactive” throughout. Also, in experiment [8], the Potency was 18.8 µM (active).

In the case of `CCOC(=O)N1CCC(n2c(=O)[nH]c3cc(Cl)ccc32)CC1`, the Potency entry in experiment [1], in experiment [2] and in experiment [7] was “inactive” in each case.

For the compound `CC[C@H](NC(=O)c1cc(F)ccc1NS(=O)(=O)c1cccc2cccnc12)c1ccccc1`, the Potency result in experiment [5], in experiment [1] and in experiment [4] was “inactive” in each case.

Turning to `CCOc1cc(N)c(Cl)cc1C(=O)NCC1CN(Cc2ccc(F)cc2)CCO1` (stereo not drawn), the Potency result in experiment [5], in experiment [1], in experiment [2] and in experiment [3] was “inactive” each time.

On to `O=C(CCCCCCCCC#CI)Oc1ccccc1`, for which the Potency entry in experiment [1], in experiment [2], in experiment [7] and in experiment [3] was “inactive” in each case.

In the case of `CCC(=O)Oc1ccc(/C(CC)=C(\CC)c2ccc(OC(=O)CC)cc2)cc1`, the Potency result in experiment [5], in experiment [1], in experiment [2], in experiment [3] and in experiment [4] was “inactive” throughout.

Consider `CC1=NN(c2ccc(C(=O)O)cc2)C(=O)C1`, for which the Potency entry in experiment [1], in experiment [2], in experiment [6] and in experiment [3] was “inactive” in each case.

As to `CCCCCCCCCCOS(=O)(=O)O`, the Potency entry in experiment [1], in experiment [2], in experiment [6], in experiment [7] and in experiment [3] was “inactive” in each case.

With `CCCCN(CCCC)C(=S)SSC(=S)N(CCCC)CCCC`, the Potency entry in experiment [1] and in experiment [2] was “inactive” in each case.

Take `CCC(C(=O)OCCOCCN(CC)CC)c1ccccc1` (stereo not drawn): the Potency entry in experiment [5], in experiment [1] and in experiment [3] was “inactive” in each case.

On to `c1cc[c]([Bi]([c]2ccccc2)[c]2ccccc2)cc1`, for which the Potency entry in experiment [1], in experiment [6], in experiment [3] and in experiment [4] was “inactive” each time. Moreover, the Potency in experiment [7] is 15.4 µM (active).

Regarding `C[C@@H]1C[C@H]2[C@@H]3CCC4=CC(=O)C=C[C@]4(C)[C@@]3(F)[C@@H](O)C[C@]2(C)[C@@]1(O)C(=O)CO`, the Potency entry in experiment [1], in experiment [2], in experiment [7] and in experiment [3] was “inactive” in each case.

In the case of `CCOC(=O)[C@@H](C)Oc1ccc(Oc2nc3ccc(Cl)cc3o2)cc1`, the Potency entry in experiment [1], in experiment [6], in experiment [3], in experiment [8] and in experiment [4] was “inactive” each time.

`CCOC(=O)CC(=O)C(=O)OCC`: the Potency result in experiment [5], in experiment [7], in experiment [3] and in experiment [4] was “inactive” throughout. In addition, the Potency in experiment [8] was 54.5 µM (active).

In the case of `Nc1ccc(S(=O)(=O)O)cc1`, the Potency result in experiment [1], in experiment [6], in experiment [7], in experiment [3], in experiment [8] and in experiment [4] was “inactive” each time.

`NC(=O)N(O)[C@@H]1COc2cc(OCc3ccccc3)ccc21`: the Potency entry in experiment [1], in experiment [2] and in experiment [6] was “inactive” throughout. The Potency in experiment [7] is 0.193 µM (active).
